About 83,000 compounds went through this panel and 20% of them were active in at least one assay; those are over-represented in the sample as a whole.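 Single-concentration screen, 48 h exposure, 96-well plates. Endpoint: percent growth. Below 10 = active.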 A number with no mark means an inactive call. Activity calls are given as the source filed them.

Test systems include NCI-H23 lung; NCI-H226 lung; NCI-H322M lung; HOP-62 NSCLC; NCI-H460 lung; NCI-H522 lung; A549/ATCC NSCLC; 786-0 renal; COLO 205 colon; DU-145 prostate; K-562 leukemia; MALME-3M melanoma; MDA-MB-231 breast; RXF 393 renal; SF-268 CNS; SF-295 CNS; SF-539 CNS; UACC-257 melanoma; M14 melanoma; HCT-15 colon.
Test in all cases: NCI-60 one-dose screen, 48 h (100 = growth as untreated, 0 = no growth, -100 = all killed)
Conditions in all cases: 10 µM unless noted

As to `CCOC(=O)c1c2c(c(C)n1Cc1ccc(OC)cc1)-c1nc(N)ncc1CC2`, the growth is 125% with NCI-H23 lung; 92.2% with NCI-H226 lung; 113% in the assay with NCI-H322M lung; 83.5% in the assay on HOP-62 NSCLC; 111% with NCI-H460 lung; 114% in the assay on NCI-H522 lung. Further, the growth in the assay on A549/ATCC NSCLC was 110%; in the assay on 786-0 renal it was 98.5%; with COLO 205 colon, 116%; with DU-145 prostate, 116%; in the assay on K-562 leukemia it was 88.8%; with MALME-3M melanoma, 132%. The growth with MDA-MB-231 breast is 97.2%; in the assay on RXF 393 renal, 116%; in the assay on SF-268 CNS it was 110%; with SF-295 CNS, 104%; with SF-539 CNS, 112%; in the assay on UACC-257 melanoma it was 121%. Also, the growth is 106% in the assay with M14 melanoma and 113% in the assay with HCT-15 colon.
As to `COc1ccc2c(c1)C(=O)c1c-2c(OCCN(C)C)nc2cc(OC)ccc12`, the growth with NCI-H23 lung was -57.2% (active); in the assay on NCI-H226 lung it was -25.7% (active); with NCI-H322M lung, 19.7%; with HOP-62 NSCLC it was 14.9%; in the assay with NCI-H460 lung it was -70.7% (active); with NCI-H522 lung it was -22.1% (active). For the same compound, the growth is -43.6% (active) in the assay with A549/ATCC NSCLC; 36.1% in the assay on 786-0 renal; 2.84% (active) in the assay with COLO 205 colon; 29% in the assay with DU-145 prostate; -47.7% (active) in the assay with K-562 leukemia; -39.9% (active) in the assay with MALME-3M melanoma. The growth in the assay with MDA-MB-231 breast was 1.22% (active); with RXF 393 renal, -8.64% (active); in the assay with SF-268 CNS, 35.7%; in the assay with SF-295 CNS it was 31.8%; with SF-539 CNS it was 15%; in the assay with UACC-257 melanoma, 20.5%. In addition, the figures for the growth in the assay with M14 melanoma and in the assay on HCT-15 colon were 11.6% and -63.4% (active), respectively.
For `Nc1ccc(C2=Nc3cccc4cccc(c34)S2)cc1`, the growth is 86.9% with NCI-H23 lung; 59.3% with NCI-H226 lung; 88.1% in the assay with NCI-H322M lung; 83.6% in the assay on HOP-62 NSCLC; 89.5% with NCI-H460 lung; 82.7% in the assay on NCI-H522 lung. Besides, the growth with A549/ATCC NSCLC was 81.5%; in the assay on 786-0 renal it was 121%; in the assay on COLO 205 colon, 100%; in the assay with DU-145 prostate, 98.2%; in the assay with K-562 leukemia, 88.3%; with MALME-3M melanoma it was 94.5%. The growth is 60% in the assay on MDA-MB-231 breast; 107% in the assay with RXF 393 renal; 88.9% in the assay on SF-268 CNS; 73% in the assay with SF-295 CNS; 102% in the assay on SF-539 CNS; 84.3% in the assay with UACC-257 melanoma. In addition, in the assay with M14 melanoma, the growth is 83.9%.
With `CC(C)[C@H]1CC[C@H]2[C@@H](CC[C@H]3[C@](C)(CN)CCC[C@]23C)C1`, the growth was 88.4% in the assay on NCI-H23 lung; 105% in the assay on NCI-H226 lung; 15.3% in the assay on NCI-H322M lung; 56.3% in the assay on HOP-62 NSCLC; -66.1% (active) with NCI-H460 lung; 80% in the assay on NCI-H522 lung. Moreover, the growth with A549/ATCC NSCLC is 87%; in the assay on 786-0 renal it was 72.9%; with COLO 205 colon it was -82.6% (active); in the assay with DU-145 prostate, 11.2%; in the assay on K-562 leukemia, 18.7%; in the assay with MALME-3M melanoma, 83%. Moreover, the growth in the assay with MDA-MB-231 breast is 63.6%; with RXF 393 renal it was 86.9%; in the assay on SF-268 CNS it was 53.5%; with SF-295 CNS, 80.5%; with SF-539 CNS, 98.8%; in the assay with UACC-257 melanoma, 108%. Further, the growth in the assay on M14 melanoma is 93%.
Take `Clc1ccc(CCC(Cn2ccnc2)Sc2c(Cl)cccc2Cl)cc1` (stereo unspecified): the growth in the assay on NCI-H23 lung was 42.5%; with NCI-H226 lung, 90.6%; with NCI-H322M lung, 81.3%; in the assay with HOP-62 NSCLC, 83%; in the assay on NCI-H460 lung it was 47.3%; with NCI-H522 lung, 20.3%. Also, the growth with A549/ATCC NSCLC is 61.2%; in the assay with 786-0 renal, 56.4%; with COLO 205 colon, 57.7%; with DU-145 prostate it was 94.2%; with K-562 leukemia, 30.5%; in the assay on MALME-3M melanoma, 60.3%. Further, the growth with MDA-MB-231 breast is 55.5%; in the assay on RXF 393 renal, 67.4%; with SF-268 CNS, 87.1%; with SF-295 CNS it was 43.4%; with SF-539 CNS it was 91.5%; with UACC-257 melanoma it was 83.4%. The figures for the growth in the assay with M14 melanoma and with HCT-15 colon were 54.9% and 34%, respectively.
Consider `CCOC(=O)c1c(NC(=O)C2CCCCC2C(=O)O)sc2c1CCCC2` (stereo unspecified), for which the growth in the assay on NCI-H23 lung was 99.4%; with NCI-H226 lung, 95.5%; with NCI-H322M lung, 86.4%; with HOP-62 NSCLC it was 104%; in the assay with NCI-H460 lung, 109%; in the assay on NCI-H522 lung it was 94%. In addition, the growth in the assay with A549/ATCC NSCLC is 97.6%; in the assay on 786-0 renal it was 106%; in the assay with COLO 205 colon it was 114%; in the assay with DU-145 prostate, 108%; in the assay on K-562 leukemia it was 102%; with MALME-3M melanoma, 109%. Besides, the growth was 105% in the assay with MDA-MB-231 breast; 114% with RXF 393 renal; 105% in the assay on SF-268 CNS; 96.3% in the assay on SF-295 CNS; 102% in the assay with SF-539 CNS; 92.1% in the assay on UACC-257 melanoma. Moreover, the growth with M14 melanoma and in the assay with HCT-15 colon was 106% throughout.
With `NC(=O)c1ncn([C@@H]2O[C@H](CO)[C@@H](O)[C@H]2O)n1`, the growth was 99.1% in the assay on NCI-H23 lung; 106% with NCI-H226 lung; 88.3% in the assay with NCI-H322M lung; 97.2% in the assay on HOP-62 NSCLC; 100% in the assay on NCI-H460 lung; 70.6% in the assay with NCI-H522 lung. The growth is 91.2% with A549/ATCC NSCLC; 95.6% in the assay on 786-0 renal; 82.6% in the assay with COLO 205 colon; 82.7% in the assay with DU-145 prostate; 88.3% in the assay on K-562 leukemia; 92.7% in the assay with MALME-3M melanoma. The growth was 89.5% in the assay with MDA-MB-231 breast; 119% with RXF 393 renal; 109% in the assay on SF-268 CNS; 95.5% with SF-295 CNS; 108% in the assay with SF-539 CNS; 103% in the assay with UACC-257 melanoma. Moreover, in the assay on M14 melanoma, the growth was 98.8%.
On to `CC(C)c1ccc(C(=O)Nc2sc3c(CN(C)C)c(O)ccc3c2C(N)=O)cc1`, for which the growth in the assay on NCI-H23 lung was 49.1%; in the assay with NCI-H226 lung, 86.9%; with NCI-H322M lung it was 65.5%; in the assay with HOP-62 NSCLC, 64.4%; with NCI-H460 lung it was 72%; with NCI-H522 lung it was 43.7%. Moreover, the growth with A549/ATCC NSCLC is 33%; in the assay on 786-0 renal, 49.6%; in the assay with COLO 205 colon it was 47.1%; in the assay on DU-145 prostate it was 51.9%; in the assay with K-562 leukemia it was -41.3% (active); in the assay on MALME-3M melanoma it was 63.9%. In addition, the growth with MDA-MB-231 breast was 38.5%; in the assay with RXF 393 renal, 12.2%; in the assay with SF-268 CNS, 69.3%; with SF-295 CNS, 61.9%; in the assay with SF-539 CNS it was 40.8%; with UACC-257 melanoma, 9.32% (active). Further, in the assay on M14 melanoma, the growth was 18.5%.

(Values after PubChem BioAssay (NCI).)
